The record followed here is PubChem BioAssay (NCI).

Several values for one entry are separate records, joined by “and”; a condition that tells them apart may be missing. Identical values can stand only once. Compounds without any hit were thinned out: in the full panel of roughly 83,000, 20% have a hit.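 Method: cells in 96-well plates; compound added at one concentration; 48 h incubation; percent growth measured; values under 10 scored active.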 Unmarked numbers belong to inactive results. Activity calls are given as the source filed them.

This assay has as its system M14 melanoma. The assay is described as follows: NCI-60 one-dose screen, 48 h (100 = growth as untreated, 0 = no growth, -100 = all killed). The conditions noted are these: 10 µM unless noted. Here is the method: Growth inhibition of the M14 human tumor cell line is measured as a screen for anti-cancer activity. Cells are grown in 96 well plates and exposed to the test compound for 48 hours. Compounds are tested at a single concentration, which is 10^-5 M for most compounds. The reported endpoint is percent growth (GI% or GIPRCNT), where numbers from 0 - 100% represent growth inhibition, and numbers from -100% - 0 represent cell death. For example, a value of 40 represents 60% growth inhibition. A value of 0 means no net growth occurred over the course of the experiment. A value of -40 indicates 40% of cells at the beginning of the experiment died by the end of the experiment. A value of -100 means all cells are dead at the end of the experiment.
NCI-60 Human Tumor Cell Lines Screen was performed using the standard one-dose NCI protocol, which is described in more detail at https://dtp.cancer.gov/discovery_development/nci-60/default.htm.
Compounds with GIPRCNT values below 10 were considered active. Activity score was based on GIPRCNT using the following formula: […]
Score is 0 for GIPRCNT values of 100 or above, 50 for GIPRCNT values of 0, and 100 for GIPRCNT values of -100.
Turning to `O=[N+]([O-])c1ccc2scc3c4ccccc4nc-3c2c1`, the growth is -54.8% (active). As to `C/C(=C\c1ccn(-c2ccc(N)c(C(F)(F)F)c2)n1)[C@@H]1C[C@@H]2O[C@]2(C)CCC[C@H](C)[C@H](O)[C@@H](C)C(=O)C(C)(C)[C@@H](O)CC(=O)O1`, the growth was 21.7%.

For `CCC1(NC(=O)c2cc(F)c(F)c(F)c2F)C(=O)NC(=O)N(C(C)C)C1=O` (stereo not given), the growth is 50%. Next, `COC(=O)C1=CCCN(C)C1`: 98% and 100%. Next, `O=c1[nH]c(=O)n(Cl)c(=O)n1Cl`: 103% and 98.4%.

Turning to `COc1cc(C2C3=C(CCCC3=O)N(CCO)c3cc4c(cc32)CCC4)cc(OC)c1OC` (stereo not given), the growth was 98%. On to `ClCc1ccc(Cl)c(Cl)c1`, for which the growth was 95.3%.

As to `CCCCOCCOP(=O)(OCCOCCCC)OCCOCCCC`, the growth is 106%. The same measure for `Cc1ccc(S(=O)(=O)n2cc([C@@]3(O)C[C@H](CSC#N)OC3=O)c3ccccc32)cc1`: 66.2%. The same measure for `COC12CC3(C)C(C4=CC(=O)OC4)CCC3(O)C3CCC4=CC(=O)CCC4(CO1)C32` (stereo not given): 92.6%. Next, `CC12CCC3C4CCC(=O)C=C4CCC3C1CC1CC(=O)OC12` (stereo not given): 104%; `Oc1ccccc1C=NCCN=Cc1ccccc1O.[Fe]`: 93.9%; `O=[N+]([O-])c1ccc(OCc2ccc(S(=O)(=O)F)c(Cl)c2)c(Cl)c1`: 96.9%. For `COc1ccc2c(c1)c(-c1nc(-c3c[nH]c4ncccc34)cs1)cn2CCCCN1CCOCC1`, the growth is -53.5% (active). Regarding `Oc1cc(Cl)ccc1Oc1ccc(Cl)cc1Cl`, the growth was 22.1%. In the case of `COc1ccc(C(C#N)C(C)=O)cc1` (stereo not given), the growth was 101%. Consider `COc1ccc(CN)cc1OC`, for which the growth is 110% and 98.7%. The same measure for `N#CC(C#N)=Cc1cccc(F)c1`: 107%; for `CCCCCCCCCCCCCCCCCC1OCC(COC(=O)O[C@@H](C(=O)O[C@H]2C[C@@]3(O)[C@@H](OC(=O)c4ccccc4)[C@@H]4[C@]5(OC(C)=O)CO[C@@H]5C[C@H](O)[C@@]4(C)C(=O)[C@H](OC(C)=O)C(=C2C)C3(C)C)[C@@H](NC(=O)c2ccccc2)c2ccccc2)O1` (stereo not given in full): 37.8%; for `O=P(O)(Nc1ccccc1)Nc1ccccc1`: 88.4%. Take `COC(=O)C12C3C4C1C1C2C3C41NC(=O)c1csc([C@@H](C[C@H](C(C)C)N(C)C(=O)[C@@H](NC(=O)[C@H]2CCCCN2C)C2CC2)OC(C)=O)n1` (stereo not given in full): the growth was 9.39% (active). For `CC[C@H](C)[C@H](NC(=O)[C@H]1CCCCN1C)C(=O)N(C)[C@H](C[C@@H](OC(C)=O)c1nc(C(=O)N[C@@H](Cc2ccccc2)C[C@H](C)C(=O)O)cs1)C(C)C`, the growth was 8.87% (active). The same measure for `COc1cc(C=C2C(=O)NC(=O)NC2=O)ccc1O`: 101%. As for `COc1ccn(C)c(=O)c1C#N`, the growth is 102%. For the compound `C[C@@H]1C/C=C\C(=O)O[C@H](/C=C/C#C/C=C/C(C)(C)[C@@H](O)c2cccc(O)c2Br)[C@@H](C)/C=C/[C@H](C)C[C@H](OC(N)=O)C1`, the growth was 0.391% (active).

Turning to `Cc1ccc(N2CCN(CCC#N)CC2)cc1`, the growth is 98.6%. For the compound `N#CCN(CC#N)[N+](=O)[O-]`, the growth is 97%. For the compound `CC(Oc1ccc(-c2ccccc2)cc1)C(=O)O` (stereo not given), the growth is 102%.

`CN(C)[C@@H]1C(=O)C(C(N)=O)=C(O)[C@@]2(O)C(=O)C3=C(O)c4c(O)ccc(Cl)c4[C@@](C)(O)[C@H]3C[C@@H]12`: the growth was 79.8% and 92.6%.

Turning to `Cc1ccc(C(=O)O[C@H](C(=O)O)[C@H](OC(=O)c2ccc(C)cc2)C(=O)O)cc1`, the growth is 100%. Next, `O=Cc1cn(Cc2ccccc2)c2ccccc12`: 117%; `Nc1cccnc1`: 113%. The same measure for `Nc1nc(=S)nc(N)[nH]1`: 89.5%; for `CCCCCCCCCCCCCCCC[N+](C)(C)Cc1ccccc1`: -45.6% (active) and -88.7% (active); for `CC(=O)OC1CC2(O)C(CCC3(C)C(c4ccc(=O)oc4)CCC32O)C2(C)CCC(OC3OC(CO)C(O)C(O)C3O)C=C12` (stereo not given): -78% (active). The same measure for `N[C@@H](CCC(=O)CCl)C(=O)O`: 95.9% [20 µM]; for `Nc1c(Cl)c(Cl)nc(C(=O)O)c1Cl`: 104%. For the compound `O=C(CCCN1CCC2(CC1)C(=O)NCN2c1ccccc1)c1ccc(F)cc1`, the growth is 80.8% and 54%. Next, `CC[C@H](C)[C@H](NC(=O)[C@H]1CCCCN1C)C(=O)N(C)[C@H](C(=O)NC12CC(C(=O)N[C@@H](Cc3ccccc3)C[C@H](C)C(=O)OC)(C1)C2)C(C)C`: 101%. The same measure for `O=[N+]([O-])c1ccc(CI)cc1`: 71.6%.
